About 83,000 compounds went through this panel and 20% of them were active in at least one assay; those are over-represented in the sample as a whole.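 Cells were grown in 96-well plates and exposed to the test compound at a single concentration for 48 hours; results are reported as percent growth, with values below 10 considered active.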 Values without a mark were called inactive. Active and inactive are the calls of the source.

This experiment has as its system KM12 colon. Nature of the experiment: NCI-60 one-dose screen, 48 h (100 = growth as untreated, 0 = no growth, -100 = all killed). The settings on record: 10 µM.
Consider `CCCOCC(O)CNCCN` (configuration not stated), for which the growth is 122%.
With `CCCC(C)c1ccc(OCCCCCCN2CCNCC2)cc1` (configuration not stated), the growth was 15.1%.
As for `Nc1cc(O)cc(O)c1`, the growth is 99.7%.
To `Cc1cc(C(C)(C)CC(C)(C)C)ccc1OCCOCC[N+](C)(C)Cc1ccccc1` belongs -92.5% (active); to `CC(C)c1[nH]nc2c(NCc3ccc(-c4ccccn4)cc3)nc(SCCN)nc12`, 5.47% (active); to `CC(=O)c1c(O)cc2c3c1OC(C)(C)C1CCC(C)(CC31)O2` (configuration not stated), 94.8%.
For the compound `CN(C)CCCN1c2ccccc2Sc2ccc(C(F)(F)F)cc21`, the growth is 0.137% (active).
`CNC(=O)c1cc(Oc2ccc(NC(=O)Nc3ccc(Cl)c(OC4CCCCC4)c3)c(F)c2)ccn1`: the growth is 26.2%.
In the case of `O=C(Nc1cccc(F)c1)Nc1cccc(Cl)c1`, the growth was 47.6%.
As for `CCN(CC)CC(O)CNc1ccnc2cc(Cl)c(Cl)cc12` (configuration not stated), the figure is 94.2%; as for `CCCCCCOc1ccc(/C=C/C(=O)c2ccc(B(O)O)cc2)cc1`, 85.4%.
For the compound `CC1(C)CC(OCCCC[P+](c2ccccc2)(c2ccccc2)c2ccccc2)CC(C)(C)N1O`, the growth is -51.6% (active).
Turning to `Fc1cc(-c2ncc(-c3cc(F)c(F)c(F)c3)c(NC3CCCCCC3)n2)cc(F)c1F`, the growth was 101%.
To `COc1c(C)c(C)c(OC)c2c1[nH]c(=O)c1c3cccnc3cn21` belongs 106%; to `CC1(C)CCc2cc(-c3ccn(S(=O)(=O)c4ccc(Cl)cc4)n3)ccc2O1`, 77%; to `O=C(NC1CCCC1)c1ccc(N2CCC(NCc3cccc(C(F)(F)F)c3)CC2)cc1`, 84.5%.
To `CC1=CC2OC34COC3CC(OC(=O)C(F)(F)F)C4(C)C2(C)CC1` (configuration not stated) belongs 105%; to `CCCCOCCOCCOCc1cc2c(cc1Br)OCO2`, 97.7%; to `CCCCCCCCCCN=C(c1ccc(N(C)C)cc1)c1ccc(N(C)C)cc1`, 27.8%.
On to `COc1cccc2c1C(=O)c1c(O)c3c(c(O)c1C2=O)C[C@@](O)(C(=O)COC(=O)c1cccnc1)C[C@@H]3OC1CC(N)C(O)C(C)O1` (some centres not stated), for which the growth was -0.352% (active).
As for `COc1ccc(/C(=C/c2cc(OC)c(OC)cc2[N+](=O)[O-])C(=O)O)cc1`, the figure is 121%; as for `Nc1ccccc1NC(=O)CCCCCCC(=O)Nc1ccc2c(c1)/C(=C/c1ccc[nH]1)C(=O)N2`, 13.7%.
As for `Cc1nnc2c3nnc(-c4ccc(Cl)cc4)n3c3ccccc3n12`, the figure is 103%; as for `CCOc1ccc2c(c1)CC[C@@H]1[C@@H]2CC[C@]2(C)[C@@H](O)[C@@H](O)C[C@@H]12`, 106%; as for `COC(=O)[C@]12CC[C@@H](C)[C@H](C)[C@@H]1C1=CC[C@@H]3[C@@]4(C)CC(=O)[C@H](O)[C@@](C)(CO)[C@@H]4C(=O)C[C@@]3(C)[C@]1(C)CC2`, -37.3% (active).
To `CCCCn1c(=O)[nH]c2c(c1=O)C(c1ccc(Cl)cc1)c1c([nH]c(=O)n(CCCC)c1=O)N2` belongs 102%.
For the compound `CCC(CCNc1cc(OC)cc2cccnc12)CN1C(=O)c2ccccc2C1=O` (configuration not stated), the growth is 99%.
To `COc1ccc(C(=O)c2sc3nc(-c4cccs4)ccc3c2N)cc1OC` belongs 38.1%; to `O=C/C=C/c1ccc([N+](=O)[O-])cc1Cl`, 95.6%.
On to `C/C(=N\NC(=O)c1sc(=S)n(C)c1N)c1cc2ccccc2o1`, for which the growth is 21.5%.
As for `Cc1ccc(-c2cc(C(=O)Nc3ccc(S(=O)(=O)N4CCCCC4)cc3)[nH]n2)c(O)c1`, the figure is 45.1%; as for `CC(=O)OC1Oc2ccccc2-c2oc(=O)c(-c3ccc(F)cc3)cc21` (configuration not stated), 89.9%; as for `COc1ccc(Nc2nc(NCc3ccccc3)c3ccccc3n2)cc1`, 80.7%.
As for `CCOC(=O)c1c(O)c2cc(-c3ccccc3)nc(OCC)c2c(=O)n1C`, the figure is 104%; as for `COc1ccc(-c2nnc(SCC(=O)c3ccccc3)o2)cc1`, 98.3%.
To `CC(=O)Oc1c(C)c(C)c2c(c1C)CCC(C)(CC(=O)OCCCCCCCCCCC[P+](c1ccccc1)(c1ccccc1)c1ccccc1)O2` (configuration not stated) belongs -71.3% (active); to `Cc1ccccc1[P+](Cc1ccccc1)(c1ccccc1)c1ccccc1`, 8.7% (active).

The record behind these values is PubChem BioAssay (NCI).
